The values that follow come from PubChem BioAssay AID633 (Emory University Molecular Libraries Screening Center, 2007).

In all, about 86,000 compounds went through this assay and about 1,100 (1.3%) were called active.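 How the source made its calls: active means compounds whose percent inhibition of the receptor-coactivator binding signal exceeds about 50% in the single-dose screen (limit read from the data); inactive means the rest.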 The entries come from a sample that favours actives as a whole.

Sequence of Estrogen receptor beta (Homo sapiens) (Q92731 whole entry, looked up, the tested form may be a part): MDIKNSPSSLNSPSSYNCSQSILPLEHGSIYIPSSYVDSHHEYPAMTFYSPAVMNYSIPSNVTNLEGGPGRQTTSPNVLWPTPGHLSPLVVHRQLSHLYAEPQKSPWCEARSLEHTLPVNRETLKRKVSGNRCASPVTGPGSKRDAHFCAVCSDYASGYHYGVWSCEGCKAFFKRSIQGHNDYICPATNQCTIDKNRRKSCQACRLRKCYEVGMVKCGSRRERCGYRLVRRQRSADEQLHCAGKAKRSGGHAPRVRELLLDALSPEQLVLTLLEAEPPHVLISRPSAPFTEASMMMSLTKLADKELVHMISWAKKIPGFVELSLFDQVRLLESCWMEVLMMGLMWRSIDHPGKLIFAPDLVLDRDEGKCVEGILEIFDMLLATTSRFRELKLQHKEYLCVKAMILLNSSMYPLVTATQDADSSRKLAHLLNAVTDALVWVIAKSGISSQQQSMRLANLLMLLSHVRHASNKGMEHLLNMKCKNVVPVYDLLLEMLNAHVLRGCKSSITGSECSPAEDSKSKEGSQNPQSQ

This experiment concerns the target Estrogen receptor beta (Homo sapiens) (UniProt Q92731). Nature of the experiment: inhibitors of ERβ-SRC1 coactivator interaction, primary screen, biochemical, TR-FRET, ERβ LBD, SRC-1 peptide (AID 633).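 Further: 0% = receptor plus peptide wells without compound and 100% = peptide-only wells.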 The settings on record: TR-FRET ER-beta LBD / SRC1-Cy5 peptide binding; at 25.6 µM; hits give high values; receptor agonist-loaded with 1 µM estradiol.
Consider `Cc1ccc(/C=N/NC(=O)Cn2nc(C)c(Br)c2C)o1`, for which the inhibition was -11.6% (inactive). With `O=C1CCCc2nn(-c3ccccc3)nc21`, the inhibition is -7.98% (inactive). With `Oc1c(Cl)cc(Cl)c(Cl)c1Cc1c(O)c(Cl)cc(Cl)c1Cl` the figure was 94.6% [fluorescence artefact?] (active). Regarding `CC1CCCC(NC(=O)CN2CCN(Cc3ccc(Cl)cc3)C2=O)C1C` (stereo unspecified), the inhibition is -3.92% (inactive). With `CCOc1ccc(S(=O)(=O)Nc2ccc(S(=O)(=O)Nc3cc(OC)ccc3OC)cc2)cc1` the figure was -5.81% (inactive).

As for `COc1ccc(N2C(=O)C3CCCN3C2c2cc(OC)c(OC)cc2OC)cc1` (stereo unspecified), the inhibition was 98.9% [fluorescence artefact?] (active).

For `CCCc1nc2oc3c(OCC)ncnc3c2c2c1COC(C)(C)C2`, the inhibition was 2.61% (inactive). The same measure for `O=C(Nc1nccs1)c1cc(S(=O)(=O)N2CCOCC2)c(Cl)cc1Cl`: -7.67% (inactive); for `CC(Oc1ccc(Cl)cc1)c1ccnn1S(C)(=O)=O` (stereo unspecified): -3% (inactive). The same measure for `N#CCSc1nc2ccccc2c(=O)n1-c1ccccc1`: 8.58% (inactive); for `CCCCOC(=O)Cn1c(=O)n(CC(=O)OCCCC)c2cc(C)ccc21`: -3.48% (inactive). With `O=C(Cn1c(-c2cscn2)nc2ccccc21)Nc1ccc(Cl)cc1` the figure was 18.5% (inactive).

Take `Cc1cccc(C(=O)N2CCCN(C(=O)c3cccc(C)c3)CC2)c1`: the inhibition was -0.48% (inactive). With `CC(C)CNC(=O)CC(c1ccccc1)c1c(O)ccc2ccccc12` (stereo unspecified) the figure was -3.69% (inactive). With `Cc1nc2sc(C(c3ccco3)N3CCOCC3)c(O)n2n1` (stereo unspecified) the figure was -29.9% (inactive). With `O=C(NCc1ccccn1)c1ccc2nc(-c3ccco3)c(-c3ccco3)nc2c1` the figure was 93% [fluorescence artefact?] (active); with `CC(C)C1N=C2c3ccccc3N=C(SCC(=O)c3ccc(O)c(O)c3)N2C1=O` (stereo unspecified), 52.4% [fluorescence artefact?] (active). Take `Cc1ccc2c(c1)N(CC(=O)N(Cc1ccccn1)Cc1ccco1)C(=O)C(C(C)C)O2` (stereo unspecified): the inhibition was 1.63% (inactive). With `O=C(Nc1nnc(SCc2c(Cl)cccc2Cl)s1)C1CCCO1` (stereo unspecified) the figure was -1.99% (inactive); with `CN(C)CCCNc1c2c(c(C#N)c3nc4ccccc4n13)CCC2`, 70.9% [fluorescence artefact?] (active).

Turning to `COc1cc(S(=O)(=O)N(Cc2cccs2)C2CC2)ccc1-n1cnnn1`, the inhibition is -25.2% (inactive). The same measure for `Cc1ccc2[nH]c(=O)c(-c3nc4c(C)cccn4c3NCc3ccco3)cc2c1`: 56.9% [fluorescence artefact?] (active); for `O=C(c1cccnc1NCc1ccccc1)N1CCOCC1`: 2.12% (inactive); for `CCCc1noc2c1/C(=N\O)CCC2`: 1.64% (inactive). With `CCC(c1nnnn1C(C)(C)C)N(Cc1cc2cccc(C)c2n2nnnc12)C1CCCC1` (stereo unspecified) the figure was 1.68% (inactive); with `Cc1ccc(-n2ccc(=O)c(C(=O)O)n2)cc1`, -4.61% (inactive). With `COc1ccc(-c2nnc(SCC(=O)c3ccco3)n2-c2ccccc2)cc1` the figure was 7.14% (inactive); with `COCCCn1c(SCC(=O)Nc2ccccc2)nnc1-c1ccncc1`, 1.64% (inactive); with `CC(=O)c1sc2nc(SCC(=O)N3CCCCC3)[nH]c(=O)c2c1C`, 56.2% (active). For the compound `COC(=O)CSc1nc2c(c(C3CC=CCC3)c1C#N)CCC2` (stereo unspecified), the inhibition was -2.54% (inactive). The same measure for `CC(C)CC(N=C1NC(C)(C)Cc2ccccc21)C(=O)O` (stereo unspecified): -1.78% (inactive); for `CCC(=O)NC(Nc1nc2ccc(C)cc2s1)(C(=O)OC)C(F)(F)F` (stereo unspecified): 9.59% (inactive).

Turning to `Cc1cc(O)cc(O)c1C(=O)Cc1cnn(-c2ccccc2)c1`, the inhibition is -7.76% (inactive). The same measure for `CCN(c1ccccc1)S(=O)(=O)c1ccc(NC(=O)C(C)(C)C)cc1`: 14.4% (inactive); for `C=CCn1c(SCc2cc(C(=O)OC)c(C)o2)nnc1-c1ccncc1`: 51.1% (active); for `O=C(Nc1ccc(-c2nnc(-c3ccccc3)o2)cc1)c1ccc(Br)o1`: 30% (inactive).

Turning to `CCCCCCc1cc2cc(-c3nnc(-c4cccc(OC)c4)o3)c(=O)oc2cc1O`, the inhibition is 1.17% (inactive). With `O=c1c2ccccc2nnn1CSc1nnnn1-c1ccccc1` the figure was -2.64% (inactive); with `CN(C)[C@@H]1C(=O)C(C(N)=O)=C(O)[C@@]2(O)C(=O)C3=C(O)c4c(O)ccc(Cl)c4[C@@H](O)[C@H]3C[C@@H]12`, 91.5% [fluorescence artefact?] (active). Consider `O=C(Cc1ccc(-n2c(=O)c3sccc3n(Cc3ccc(F)cc3)c2=O)cc1)NCc1ccco1`, for which the inhibition is 21.4% (inactive). With `O=C(NC1CCCC1)C(c1ccccn1)N(C(=O)c1csnn1)C1CCCC1` (stereo unspecified) the figure was 3.18% (inactive); with `Cc1[nH]n(-c2cccc(Cl)c2)c(=O)c1/C=N/n1c(C)nc2ccccc2c1=O`, -3.58% (inactive); with `CCn1c(-c2ccoc2C)n[nH]c1=S`, -2.85% (inactive). With `C=CCn1c(SCCOc2ccc(OC)cc2)nnc1C(NC(=O)c1ccc(OC)cc1)C(C)C` (stereo unspecified) the figure was 6.7% (inactive); with `CCN(CC)S(=O)(=O)c1ccc2[nH]cc(C(=O)NCCc3ccccc3)c(=O)c2c1`, 51.1% [fluorescence artefact?] (active). With `COc1ccc(CC(=O)Nc2ccc(-c3nnc(-c4ccc(C)cc4)o3)cc2)cc1` the figure was 15.6% (inactive). With `Cc1ccc(Cn2c(C)nc3c(c2=O)c2nc4ccccc4nc2n3Cc2ccco2)cc1`, the inhibition was 36% (inactive). The same measure for `COc1ccc(CC(NC(C)=O)C(=O)N2CCN(C(=O)Nc3cccc(Cl)c3)CC2)cc1OC` (stereo unspecified): -8.98% (inactive); for `N#Cc1c2c(c(N3CCN(CCO)CC3)n3c1nc1ccccc13)CCCC2`: -8.78% (inactive); for `Nc1ccc(-c2nnc(-c3ccc(-c4ccccc4)cc3)o2)cc1`: 19.9% (inactive). The same measure for `CCNCCC(=O)N1c2ccccc2Sc2ccc(NC(=O)OCC)cc21`: -17.8% (inactive); for `N#CC1=C(N)Oc2c(sc3ccccc23)C1c1ccco1` (stereo unspecified): 51.7% [fluorescence artefact?] (active); for `O=C(Nc1ccccc1)c1ccc2c(c1)OCO2`: 35.7% (inactive). In the case of `COc1ccc(OC)c(Nc2nc(-c3ccc(O)c(O)c3)cs2)c1`, the inhibition is 67.8% [fluorescence artefact?] (active). With `Cc1cccc(-n2c(N)cc(=O)nc2SC(C)C(=O)NC2CCCCC2)c1` (stereo unspecified) the figure was -5.73% (inactive); with `CC(C)c1nc2ccc(C(=O)O)cc2[nH]1`, 14.7% (inactive); with `O=C(Cn1nnc(-c2ccccc2)n1)NCc1ccc2c(c1)OCO2`, 9.19% (inactive). For the compound `CC(NC(=O)CN1CCN(Cc2ccc(Cl)cc2)C1=O)c1ccc2c(c1)OCCO2` (stereo unspecified), the inhibition was -8.28% (inactive).

Take `O=C(N/N=C/C=C/c1ccccc1)C1CC1(c1ccccc1)c1ccccc1` (stereo unspecified): the inhibition is 16.4% (inactive). With `O=c1c2ccccc2nc(CSc2nnnn2-c2ccccc2)n1-c1ccccc1` the figure was 61.2% [fluorescence artefact?] (active); with `Oc1c(CN2CCN(c3ccc(F)cc3)CC2)cc(Cl)c2cccnc12`, 1.3% (inactive); with `COc1ccc(N2C(=O)C3CCCN3C2c2cccs2)cc1` (stereo unspecified), -13.6% (inactive).

In the case of `CCOC(=O)Nc1sc(C(=O)N(C)C)c(C)c1C(=O)OCC`, the inhibition was 4.28% (inactive).

For `CCNC(=O)NC(=O)C(C)OC(=O)c1cc(S(=O)(=O)N2CCCCCC2)ccc1OC` (stereo unspecified), the inhibition is -4.07% (inactive). Consider `Cc1noc(/C=C/c2ccco2)c1S(=O)(=O)N1CCC(C(=O)N2CCc3ccccc32)CC1`, for which the inhibition was -6.43% (inactive). With `CCOC(=O)C1=C(C)NC(SC)=NC1c1ccccc1` (stereo unspecified) the figure was -3.63% (inactive).

Consider `Cc1ccc(CNC(=O)CN2CCN(Cc3ccc(Cl)cc3)C2=O)cc1`, for which the inhibition was 52.1% [fluorescence artefact?] (active). The same measure for `CC(=O)NC1(c2cccc(F)c2)CCN(CC(=O)NC(C)C)CC1`: -7.62% (inactive); for `CCOC(=O)c1sc(C)c2c1NC(C)(c1cccc3ccccc13)NC2=O` (stereo unspecified): 14.4% (inactive); for `O=C(COc1ccc(S(=O)(=O)NCc2ccccc2)cc1)N1CCOCC1`: -22.9% (inactive).

As to `Cc1cc(N2CCN(S(=O)(=O)c3ccc(C)c(C)c3)CC2)c2ccccc2n1`, the inhibition is 3.59% (inactive).

As to `COc1cc(OC)c(-n2c(C)cc(C=O)c2C)cc1Cl`, the inhibition was 4.25% (inactive).

Consider `CCOC(=O)Cc1csc(NC(=O)CSc2nc(C)cc(=O)[nH]2)n1`, for which the inhibition was 1.35% (inactive). With `CCCCCCNC(=O)CSc1nccn1Cc1ccccc1` the figure was -2.58% (inactive). With `COc1ccc(Cl)cc1C(=O)Nc1ccc(N(C)C(C)=O)cc1` the figure was 3.01% (inactive). `COc1ccc(-n2c(C)csc2=S)cc1`: the inhibition was -15.3% (inactive).

With `C=CCn1c(=S)[nH]c2nc3c(cc2c1=O)COC(C)(C)C3`, the inhibition is -1.84% (inactive). The same measure for `Cc1coc2c(O)cc3c(c12)OC1(N2CCCCC2)C(=O)NCCCC31` (stereo unspecified): 60.9% [fluorescence artefact?] (active). With `O=C(Oc1ccccc1C(=S)N1CCCCC1)c1cc([N+](=O)[O-])cc([N+](=O)[O-])c1` the figure was -10.5% (inactive); with `O=C(CN1C(=O)CC(c2ccccc2)=Nc2ccccc21)NC1CCCCC1`, -6.21% (inactive).

Turning to `O=C(NCCCCCCNC(=O)NCc1ccco1)NCc1ccco1`, the inhibition was -27.9% (inactive).

Consider `COc1ccc2[nH]c(=O)c(-c3noc(-c4ccc(F)cc4)n3)cc2c1`, for which the inhibition is 63.8% [fluorescence artefact?] (active). Consider `Cc1cc(NC(=O)CSc2nc(C(C)C)nc3sc4c(c23)CCC(C)C4)no1` (stereo unspecified), for which the inhibition was -5.67% (inactive). The same measure for `C=C(C)CNC(=S)/N=c1\scc(C)n1CC`: 77.4% [fluorescence artefact?] (active). The same measure for `COC(=O)c1cc2nc(-c3ccccc3)cc(C(F)(F)F)n2n1`: -1.27% (inactive). The same measure for `Cc1cc(C)c(OCC(=O)N/N=C/c2ccco2)c(C)c1`: -10.7% (inactive); for `C=CCn1c(SCc2c(C(=O)OC)sc(N)c2C(=O)OC)nnc1-c1ccc(Cl)cc1`: -3.96% (inactive).

`O=c1onc(-c2cccs2)n1Cc1ccccc1`: the inhibition is -0.76% (inactive). Turning to `CCOc1ccc(C(O)Cc2nc3ccccc3n2C)cc1` (stereo unspecified), the inhibition is -4.37% (inactive). With `CC(C)(O)C(=O)NN(C(=O)c1ccccc1)c1cccc(Br)c1`, the inhibition was -3.36% (inactive). Regarding `COc1cc(OC)c(C(=O)NC2CCCCCC2)cc1OC`, the inhibition was -3.66% (inactive).

In general, inhibition refers to the change of the read-out against control, counted positive when it falls.
